Screening results (PubChem)
This is a sample that favours compounds with a hit; in the whole collection about 4.1% have one here.
NSD2 inh: NSD2 histone methyltransferase inhibitors, primary screen, biochemical, AlphaScreen, single concentration, set 2. inhibition, % at 12.5 µM. NSD2 peptide methylation, 120 min. actives 0.54% (n = 310,000); in the data active = inhibition above about 50%
F508del corr: F508del CFTR correction, initial screen, CFBE line, single point | CFBE cells, YFP halide quenching; stimulated with forskolin plus potentiator P3; % fluorescence drop versus neutral controls | actives 0.36% (n = 350,000) | activity (quench increase), % at 7.58 µM | AID 720511, 2013;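 active = mean added fluorescence quench of at least 8% versus neutral control, with both replicates also reaching 8%; inconclusive = only one of the mean or replicate conditions met; inactive = mean below 8% and not both replicates reaching 8%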;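 note: cells transiently co-express mutant CFTR-F508del with the halide-sensitive YFP; corrector assay measuring rescue of mutant channel to the surface after 24 h compound exposure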
ALR H2O2 inh: inhibitors of human ALR sulfhydryl oxidase, primary screen, biochemical, H2O2 detection, HRP-luminol luminescence, single point. actives 3.8% (n = 290,000). FAD-linked sulfhydryl oxidase ALR (Homo sapiens), P55789. inhibition, % (test concentration not listed). purified ALR, DTT oxidation;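 active = mean replicate inhibition above about 79%, with every replicate also reaching it, limit read from the data; inconclusive = only one of the two criteria met; inactive = mean below limit and not every replicate reaching it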
HIV Env fusion: inhibitors of HIV-1 Env-driven cell-cell fusion, primary screen, HeLa-JRFL effector, CEM21 target cells, luciferase. inhibition, % at 12.3 µM. actives 1.1% (n = 360,000);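 active = mean replicate inhibition score of at least 50 and every replicate individually at or above 50; inconclusive = only one of the two criteria met; inactive = mean below 50 and not all replicates reaching 50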
PglD DTNB: C. jejuni PglD acetyltransferase inhibitors, primary screen, biochemical, DTNB colorimetric, single point; UDP-N-acetylbacillosamine N-acetyltransferase PglD (Campylobacter jejuni); purified PglD enzyme, DTNB colorimetric CoA detection; inhibition, % at 12.5 µM; actives 0.098% (n = 360,000); AID 602405, 2012; in the data active = inhibition above about 16%, passing the limit was not always enough; inconclusive = no clear call, values can overlap the other calls
Casp6 inh: human caspase-6 inhibitors, primary screen, biochemical, VEID-R110 fluorescence, single point, set 2; P55212; inhibition, % at 12.5 µM; purified caspase-6, Z-VEID-R110 cleavage fluorescence; actives 0.53% (n = 350,000); AID 686996, 2013;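 active = mean inhibition across replicates at least about 35%, with every replicate also reaching that limit, limit read from the data; inconclusive = only one of the two criteria met; inactive = neither criterion met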
Numbers stand for hits; . = inactive; ? = inconclusive; / = no result shown; ! = not confirmed by another sample; [ ] = remark or other dose.

SMILES | NSD2 inh | F508del corr | ALR H2O2 inh | HIV Env fusion | PglD DTNB | Casp6 inh
CN(C)CCCNc1ncnc2sc(-c3ccccc3)cc12 | / | . | / | . | . | .
O=C(Nc1ccccc1)N[C@@H]1CC[C@@H](CCNC(=O)c2ccccc2F)O[C@@H]1CO | / | . | / | . | . | .
COc1ccc(Oc2nc(-c3ccccn3)ncc2OC)cc1 | . | . | . | . | / | .
COc1cc(/C=C2/C(=O)NN(c3cccc(Cl)c3)C2=O)cc(OC)c1O | . | . | 91.0 | . | . | .
O=C(C[C@@H]1C[C@H]2c3cc(NC(=O)Nc4ccccc4)ccc3O[C@H]2[C@H](CO)O1)NCc1cccnc1 | / | . | / | 62.8[16.7 µM] | . | /
Nc1ccccc1Nc1ccc([N+](=O)[O-])cc1[N+](=O)[O-] | . | / | / | . | / | .
C[C@@H]1CN([C@@H](C)CO)C(=O)c2cc(NC(=O)Nc3ccc(F)cc3)ccc2O[C@@H](C)CCCCO[C@@H]1CN(C)C(=O)C1CCCCC1 | / | . | / | . | . | .
O=C(C1CCN(S(=O)(=O)c2ccccc2)CC1)N1CCN(c2ccccc2)CC1 | . | . | . | 61 | . | .
Cc1cc(C)nc(OC(=O)c2ccc(Cl)cc2Cl)n1 | . | . | 98 | . | / | .
O=C(c1cc(-c2ccc(O)cc2)on1)N1CCN(c2ccc(F)cc2)CC1 | / | . | 91 | . | . | .
NS(=O)(=O)c1ccc(CCNC(=O)CCS(=O)(=O)c2ccc(Br)cc2)cc1 | . | . | . | . | . | 79
CC(=O)N(C)C[C@H]1Oc2cc(-c3cccnc3)ccc2S(=O)(=O)N([C@@H](C)CO)C[C@@H]1C | / | / | / | ? | . | .
COc1ccc(OC)c(CNc2ccc3c(c2)nc(C)n3C)c1 | . | . | 85 | . | . | .
CC(C)[C@H](CN(N=O)[C@@H](Cc1ccccc1)CN(C)N=O)N(CCc1ccccc1)N=O | / | . | / | 68 | . | .
CCn1c(SCC(=O)Nc2ccccc2OC)nc2ccccc2c1=O | . | / | . | . | / | /
O=C(C[C@@H]1C[C@@H]2c3cc(NC(=O)Nc4ccccc4)ccc3O[C@@H]2[C@H](CO)O1)NCc1ccccn1 | / | . | / | . | . | .
O=C1c2ccccc2NC2(CCCCC2)N1c1ccc(O)cc1 | . | / | 99 | / | . | /
CN(C(=O)CSc1nc(O)cc(=O)n1C1CCCC1)c1ccccc1 | . | . | 98 | . | . | .
Cc1oc(-c2ccccc2Cl)nc1CS(=O)CC(=O)NCCc1ccccc1 (stereo not given) | . | . | 99.4 | . | . | .
COc1ccc(NC(=O)Nc2ccc3c(c2)C(=O)N([C@H](C)CO)C[C@H](C)[C@@H](CN(C)C(=O)c2ccccc2)OCCCC[C@H](C)O3)cc1 | / | . | / | . | . | .
CCO/C=C1/C(=O)N(c2ccc(OC)cc2)C(=O)c2ccccc21 | . | . | . | . | . | .
O=C(NCc1cccnc1)C(=O)NCC(c1ccco1)N1CCN(c2ccc(F)cc2)CC1 (stereo not given) | . | / | 85.8 | / | . | /
C[C@@H]1CN([C@H](C)CO)C(=O)c2cc(NC(=O)CCC(F)(F)F)ccc2O[C@@H](C)CCCCO[C@H]1CN(C)C(=O)Nc1ccc(C(F)(F)F)cc1 | / | . | / | . | . | .
O=C(NCCC1=CCCCC1)c1ccc(Cl)cc1 | / | / | . | / | / | /
COc1ccc2c3c([nH]c2c1)[C@H](CO)N(C(=O)c1cccnc1)CC31CCN(C(=O)Nc2cccc(F)c2)CC1 | / | . | / | . | / | .
SMILES | NSD2 inh | F508del corr | ALR H2O2 inh | HIV Env fusion | PglD DTNB | Casp6 inh
O=C(C1CCCC1)N1CC2(C1)[C@H](c1ccccc1)[C@H](CO)N2C(=O)CC1CC1 | / | . | / | / | / | /
CCOC(=O)C1CCN(S(=O)(=O)c2cccc(-c3cn4cccnc4n3)c2)CC1 | . | / | 98.0 | / | . | /
C[C@@H]1CN([C@H](C)CO)C(=O)c2cccc(NC(=O)c3ccc(-c4nccs4)cc3)c2O[C@H]1CN(C)C(=O)Nc1ccccc1 | / | . | / | . | . | .
O=C(C[C@H]1CC[C@H](NS(=O)(=O)c2ccc(F)cc2)[C@H](CO)O1)NC1CCC1 | / | . | / | . | . | .
O=C(CSc1nc2cc(Cl)ccc2o1)N1CCOCC1 | . | / | . | / | / | /
C[C@H]1CCCCO[C@H](CN(C)Cc2ccc(Cl)c(Cl)c2)[C@@H](C)CN([C@@H](C)CO)C(=O)c2cc(NC(=O)CCC(F)(F)F)ccc2O1 | / | . | / | 79[16.7 µM] | . | .
COc1ccccc1NC(=O)N[C@@H]1CC[C@H](CCNS(=O)(=O)c2ccccc2)O[C@H]1CO | / | . | / | . | / | /
CS(=O)(=O)N1CCC(Oc2ccccc2C(=O)NC2CCOC2)CC1 (stereo not given) | . | . | . | . | / | .
COc1ccc(NC(=O)Nc2ccc3c(c2)C(=O)N([C@H](C)CO)C[C@H](C)[C@H](CN(C)C(=O)c2ccccc2)OCCCC[C@H](C)O3)cc1 | / | . | / | 61[16.7 µM] | . | .
CC(=O)Nc1ncc(N=Nc2cccc(C(F)(F)F)c2)s1 | . | . | . | . | . | .
O=C(NCc1ccco1)C1CC(=O)N(c2ccc(O)cc2)C1 (stereo not given) | . | / | 98.5 | / | . | /
C=C1CCN([C@@H](CC(C)C)C(=O)Nc2ccc(OC)cc2)S(=O)(=O)c2ccccc21 | / | . | . | 102 | . | .
Oc1ccccc1/C=N/NC(=S)NC1CC2CCC1C2 (stereo not given) | . | . | . | . | . | .
CC(C)(C)c1csc(NC(=O)Cc2cccs2)n1 | . | 9.7 | . | . | / | .
Nc1ccc(NC(=O)CCN2CCOCC2)cc1 | . | . | 93 | . | . | .
Cc1ccc2[nH]c(-c3ccccc3)cc(=O)c2c1 | / | 10 | . | . | . | /
CN(C)c1ccc(C(CNC(=O)c2ccc(Br)o2)N2CCCC2)cc1 (stereo not given) | . | / | / | / | / | /
CSc1ccccc1NC(=O)Nc1cccc(F)c1 | . | . | . | . | / | .
O=C(C[C@H]1CC[C@@H]2[C@H](COC[C@H](O)CN2Cc2ccc(Oc3ccccc3)cc2)O1)N1CCc2ccccc2C1 | / | 11 | / | . | . | .
Cc1ccc(-n2c(SCC(N)=O)nc(O)cc2=O)cc1 | . | / | . | . | . | .
Cc1sc2nc[nH]c(=O)c2c1-c1ccc(F)cc1 | . | . | . | . | . | .
CNC(=O)c1ccccc1NC(=O)C1CC(=O)N(C(C)C)C1 (stereo not given) | . | . | / | . | . | 66
